Experimental data reported in PubChem BioAssay (NCATS).
Inconclusive results are not listed. A call without a number means that no potency is given here. Calls of active or inactive are those of the source. Calls come from the whole dose curve; as a rule, active = well fitted cell-killing curve with a large enough effect; inconclusive = small, poorly fitted or top-dose-only effect; inactive = no such curve, though single readings can be large or run the other way.

Test: qHTS of pediatric cancer cell lines to identify multiple opportunities for drug repurposing: Primary screen for LAN-5 cells (AID 1347100)
Conditions: LAN-5 neuroblastoma viability, CellTiter-Glo luminescence, 48 h; series mostly up to 46 µM
From the text: Drug repurposing or repositioning has been offered as a strategy for drug development in oncology programs. This approach has special potential for childhood cancers and other rare or orphan diseases, where the expected return on new drug development has been a disincentive to pharmaceuticals.
In this project we exploit the poly-pharmacology of drugs to discover new indications via phenotypic screening of a panel of 19 well-characterized cell lines derived from solid tumors seen in children and adolescents. The goal is to identify approved drugs with previously unrecognized anticancer properties that has the potential to reveal new mechanisms and biological processes involved in carcinogenesis or drug resistance. We employed a titration-based paradigm (quantitative high-throughput screening or qHTS), where all compounds were tested at multiple concentrations for their effect on cell viability. Concentration-response curves (CRCs) were derived directly from the primary screen, and both potency and efficacy values were used to identify compounds with robust bioactivity profiles. We screened the NIH Chemical Genomics Center (NCGC) Pharmaceutical Collection (NPC) and Mechanism Interrogation Plate (MIPE) small molecule collections of approved and investigational compounds against these cell lines; and measured metabolically active cells after 48 hours of compound treatment as a proxy for cell viability.
Assay Submitter: Nathalia J. Martinez, National Center for Advancing Translational Sciences, National Institutes of Health, Rockville, MD, USA; email: natalia.martinez@nih.gov
[1] Shen, M et al. Quantitative high-throughput phenotypic screening of pediatric cancer cell lines identifies multiple opportunities for drug repurposing. Oncotarget 2017 Dec 19;9(4):4758-4772. PMID 29435139.
The cells were obtained from University of North Carolina (UNC), Pediatric Preclinical Testing Program (PPT), and Coriell Institute (CI).
qHTS cell viability assay:
Cells were assayed in growth media at a density of 500-1,000 cells/well. Five microliters of cells were dispensed into 1,536-well, white, solid-bottom, TC-treated plates (Greiner Bio One) using a multidrop dispenser and incubated at 37 degrees C, 5% CO2, under a humidified atmosphere for 5 hours. Twenty-three nanoliters of compounds and controls (neutral control DMSO or positive control bortezomib at final concentration of 2.3 µM) were subsequently transferred by Kalypsys pintool. For primary screens, the MIPE collection was tested at 11-point dilutions (final concentrations range from 0.78 nM to 46 µM) and the NPC collection at 8-point dilutions (final concentrations range from 0.59 nM to 46 µM). Compounds tested in follow-up screens were assayed at 11-point dilutions. Cells were incubated for 48 hours, followed by addition of 3 µL of CellTiter-Glo (Promega). After a 15 min incubation at room temperature, samples were analyzed for luminescence intensity using a ViewLux High-throughput CCD imager equipped with clear filters.
Potency is the fitted concentration of half-maximal effect.

Structure (SMILES)	Potency	activity change, negative = cytotoxic
Nc1ccc(C(=O)NCC(=O)O)cc1	inactive	
CCc1oc2ccccc2c1C(=O)c1cc(Br)c(O)c(Br)c1	inactive	
CCN(CC)CCNc1ccc(CO)c2sc3ccccc3c(=O)c12	13.3 µM (active)	
O=C1C(O)=C(O)C(=O)C(O)=C1O	inactive	
C/C=C/c1ccc(O)c(OC)c1	inactive	
CC(C)Cc1ccc(CC(=O)O)cc1	inactive	
O=C(Nc1cccc(C2=NCCN2)c1)Nc1cccc(C2=NCCN2)c1	inactive	
COC(=O)C(c1ccccc1Cl)N1CCc2sccc2C1 (stereo not given)	inactive	
COc1cc(C(=O)NCc2ccc(OCCN(C)C)cc2)cc(OC)c1OC	inactive	
CN(Cc1ccc(C(C)(C)C)cc1)Cc1cccc2ccccc12	inactive	
CN(C)CCC[C@@]1(c2ccc(F)cc2)OCc2cc(C#N)ccc21	inactive	
C[C@H]1O[C@@H](O[C@H]2CC[C@@]3(C)[C@H](CC[C@@H]4[C@@H]3C[C@@H](O)[C@]3(C)[C@@H](C5=CC(=O)OC5)CC[C@]43O)C2)C[C@H](O)[C@@H]1O[C@H]1C[C@H](O)[C@H](O[C@H]2C[C@H](O)[C@H](O[C@@H]3O[C@H](CO)[C@@H](O)[C@H](O)[C@H]3O)[C@@H](C)O2)[C@@H](C)O1	0.237 µM (active)	
C#C[C@]1(O)CC[C@H]2[C@@H]3CCc4cc(OC)ccc4[C@H]3CC[C@@]21C	inactive	
CCCCC(CC)COC(=O)/C=C/c1ccc(OC)cc1 (stereo not given)	inactive	
CCOC(=O)[C@@](C)(N)Cc1ccc(O)c(O)c1	inactive	
N=C(N)N1CCc2ccccc2C1		-2.04% [at 4.84 µM] (inactive)
OC[C@H]1O[C@@H]2O[C@H]3[C@H](O)[C@@H](O)[C@@H](O[C@H]4[C@H](O)[C@@H](O)[C@@H](O[C@H]5[C@H](O)[C@@H](O)[C@@H](O[C@H]6[C@H](O)[C@@H](O)[C@@H](O[C@H]7[C@H](O)[C@@H](O)[C@@H](O[C@H]8[C@H](O)[C@@H](O)[C@@H](O[C@H]1[C@H](O)[C@H]2O)O[C@@H]8CO)O[C@@H]7CO)O[C@@H]6CO)O[C@@H]5CO)O[C@@H]4CO)O[C@@H]3CO	inactive	
CC(=O)O[C@]1(C(C)=O)CC[C@H]2[C@@H]3C=C(C)C4=CC(=O)CC[C@]4(C)[C@H]3CC[C@@]21C	inactive	
Cc1nc(-c2ccc(Cl)cc2)oc1COC(C)(C)C(=O)O	inactive	
CC(C)(Cc1c[nH]c2ccccc12)NCC(O)COc1ccccc1C#N (stereo not given)	inactive	

Structure (SMILES)	Potency	activity change, negative = cytotoxic
COc1ccc(-c2cc(C(F)F)nn2-c2ccc(S(N)(=O)=O)cc2)cc1F	inactive	
CC(=O)O[C@]1(C(C)=O)CC[C@H]2[C@@H]3C=C(Cl)C4=CC(=O)CC[C@]4(C)[C@H]3CC[C@@]21C	inactive	
CCCCNc1ccc(C(=O)OCCOCCOCCOCCOCCOCCOCCOCCOCCOC)cc1	inactive	
COc1ccc(CCN(C)CCCN2CCc3cc(OC)c(OC)cc3CC2=O)cc1OC	inactive	
CO[C@]12C[C@@H](COC(=O)c3cncc(Br)c3)CN(C)[C@@H]1Cc1cn(C)c3cccc2c13	inactive	
Cc1ncc(CO)c(C=O)c1O	inactive	
CCOc1ccccc1OCCN[C@H](C)Cc1ccc(OC)c(S(N)(=O)=O)c1	inactive	
O=C1c2cccc3c2[C@H](CCC3)CN1[C@@H]1CN2CCC1CC2	inactive	
O=C1OC2(c3ccccc31)c1cc(Br)c(O)c(Br)c1Oc1c2cc(Br)c(O)c1Br	inactive	
FC(F)(F)C(F)(F)C(F)(F)C(F)(F)C(F)(F)C(F)(F)C(F)(F)C(F)(F)Br	inactive	
CCCCCCCCCCCCCCCC(=O)O	inactive	
Nc1nc(-c2ccccc2)c(Br)c(=O)[nH]1	inactive	
CN(C)CCOC(c1ccc(Cl)cc1)c1ccccn1 (stereo not given)	inactive	
CCN(CC)CCOC(=O)C(Cc1cccc2ccccc12)CC1CCCO1 (stereo not given)	inactive	
CCNC(=O)/C=C/c1cccc(Br)c1	inactive	
O=C(Nc1ccc([N+](=O)[O-])cc1)Nc1ccc([N+](=O)[O-])cc1	inactive	
NCCNC(=O)c1ccc(Cl)cn1	inactive	
CCCCCN=C(N)N/N=C/c1c[nH]c2ccc(OC)cc12	26.6 µM (active)	
CC(=C(CCOC(=O)C(C)C)SSC(CCOC(=O)C(C)C)=C(C)N(C=O)Cc1cnc(C)nc1N)N(C=O)Cc1cnc(C)nc1N	inactive	
O=c1[nH]c(=O)n([C@H]2C[C@H](O)[C@@H](CO)O2)cc1F	1.33 µM (active)	
